Eight molecules from PubChem BioAssay (Tox21) can be followed below.

Inconclusive results are not listed. Calls of active or inactive are those of the source. Unless noted, calls follow the shape of the full dose curve.

Experiment [1] is described as follows: Nuclear factor erythroid 2-related factor 2/antioxidant responsive element (Nrf2/ARE) small molecule agonists: qHTS cell viability counter screen in human keratinocytes (AID 1919968; active = well fitted curve in the direction sought with a large enough effect in the repeat runs; an effect the other way counts as inactive or inconclusive; also: nearly all actives have a fitted effect of over 55% in size). In outline:
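Seed 1,500 KeratinoSens cells per well, then incubate 5 h at 37 C/5% CO2. Add compounds in DMSO and incubate 23 h. Add CellTiter-Fluor, wait 1 h and read fluorescence.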
For orientation: In qHTS, concentration-response curves come from the screen itself.

Experiment [2] can be described thus: Nuclear factor erythroid 2-related factor 2/antioxidant responsive element (Nrf2/ARE) small molecule agonists: luciferase reporter gene qHTS assay in human keratinocytes (AID 1919969). Also: nearly all actives have a fitted effect of over 35% in size. Also: potency is read from the fitted curve at half-maximal effect. In general terms: A reporter such as luciferase makes a cellular process visible.
The target of experiment [3] is Gonadotropin-releasing hormone receptor (Homo sapiens) (UniProt P30968). Description: Human gonadotropin-releasing hormone receptor (GnRHR) small molecule agonists, calcium flux assay in GnRHR-HEK293 cells (AID 1920063). Also: nearly all actives have a fitted effect of over 35% in size. In outline: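 Cells: HEK293 stably expressing human GnRHR. Steps: overnight (18 h) culture, 1 h calcium dye loading at 37 C, compound addition, kinetic fluorescence read at 480/540 nm. Each compound tested at 15 concentrations in triplicate.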
For orientation: Calcium assays in cells follow changes in intracellular calcium, usually with a dye or a luminescent sensor.

Experiment [4] concerns the target KiSS-1 receptor (Homo sapiens) (UniProt Q969F8). Description: Human kisspeptin (KISS1R) small molecule agonists, calcium flux assay in KISS1R-HEK293 cells (AID 1920064; active = well fitted curve in the direction sought with a large enough effect in the repeat runs; an effect the other way counts as inactive or inconclusive). In outline: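 Cells plated and incubated 18 h; dye added, 1 h at 37 C; compounds in DMSO pinned in; signal read at 480/540 nm every second for 3 min. Each compound tested at 15 concentrations in triplicate.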

Experiment [5] in a line: G protein-coupled receptor (GPCR) small molecule agonists, calcium flux assay: HEK293 wild type cell line counter screen (AID 1920065). In outline: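 Counter-screen of the Tox21 10K library for non-specific calcium release: dye-loaded cells received compounds in DMSO and were monitored by kinetic fluorescence (480/540 nm, 3 min). Fifteen concentrations, run in triplicate.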

A short description of experiment [6]: p53 small molecule agonists, cell-based qHTS assay with human liver microsomes (AID 1963577).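 Also: p53 response element beta-lactamase reporter cells with liver microsomes plus NADPH.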 In outline:
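In this qHTS, p53 response-element beta-lactamase cells receive test compound together with a microsome/NADPH activating system (0.5 mg/mL final each) and are incubated 16 h at 37 C before LiveBLAzer fluorescence detection.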

Experiment [7] can be described thus: p53 small molecule agonists, cell-based qHTS assay with rat liver microsomes (AID 1963578). In outline:
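Agonist mode in p53RE-bla reporter cells, with compounds co-incubated 16 h at 37 C alongside 0.5 mg/mL rat liver microsomes and 0.5 mg/mL NADPH (final), followed by a 2 h LiveBLAzer detection step.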

Experiment [8] can be described thus: p53 small molecule agonists, cell-based qHTS assay with human liver microsomes: qHTS cell viability counter screen (AID 1963579). Also: nearly all actives have a fitted effect of over 45% in size. In outline: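 Metabolically activated exposure: compounds, human liver microsomes and NADPH (0.5 mg/mL final apiece) were added to p53RE-bla cells seeded 5 h earlier, left 16 h at 37 C, and then assessed for viability by CellTiter-Glo luminescence.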

Experiment [9] can be described thus: p53 small molecule agonists, cell-based qHTS assay with rat liver microsomes: qHTS cell viability counter screen (AID 1963580). Also: nearly all actives have a fitted effect of over 45% in size. In outline: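 Viability is assessed in parallel with the p53 reporter read: HCT-116 p53RE-bla cells receive compounds plus rat microsomes and NADPH (0.5 mg/mL final apiece), incubate 16 h at 37 C, and then CellTiter-Glo luminescence is recorded.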

Experiment [10] can be described thus: p53 small molecule agonists, cell-based qHTS assay: qHTS cell viability counter screen (AID 1963581). Also: nearly all actives have a fitted effect of over 45% in size. In outline: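 Cells: HCT-116 with p53 response element-driven beta-lactamase. Treatment: 16 h, 37 C, compounds in DMSO. Read: CellTiter-Glo luminescence after 30 min RT.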
Experiment [11] has as its target 5-hydroxytryptamine receptor 2A (Homo sapiens) (UniProt P28223). Nature of the experiment: 5-hydroxytryptamine receptor 2A (HTR2A) small molecule agonists, cell-based qHTS assay (AID 1963587). Also: nearly all actives have a fitted effect of over 30% in size. In outline: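 CHO cells stably expressing human HTR2A, plated 18 h, loaded with calcium dye 1 h at 37 C. Agonist mode: compounds added and intracellular calcium fluorescence recorded kinetically for 2 min at 1 sec intervals.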

The target in experiment [12] is Muscarinic acetylcholine receptor M1 (Homo sapiens) (UniProt P11229). Nature of the experiment: Cholinergic receptor muscarinic 1 (CHRM1) small molecule antagonists, cell-based qHTS assay (AID 1963588). Also: nearly all actives have a fitted effect of over 40% in size. In outline: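 CHRM1-CHO calcium-flux assay, antagonist mode. Cells were seeded 18 h, dye-loaded 1 h at 37 C and given compound for 5 min at RT, then acetylcholine was added at 50nM. FDSS fluorescence was read 3 min; 15 concentrations, three runs.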

Experiment [13] shares this target. Description: Cholinergic receptor muscarinic 1 (CHRM1) small molecule agonists, cell-based qHTS assay (AID 1963589). Also: nearly all actives have a fitted effect of over 35% in size. In outline: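 Agonist-mode qHTS in CHO cells stably carrying human muscarinic M1. Intracellular calcium is tracked by fluorescence every second after compound transfer; each compound runs at 15 concentrations in three independent runs.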
Experiment [14] is described as follows: cAMP Responsive Elements (CRE) small molecule antagonists, cell-based qHTS assay (AID 1963591; active = well fitted inhibition curve with a large enough effect in the signal ratio in the repeat runs, not every such curve was filed as active; the % refers to the signal ratio). In outline: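 Antagonist mode: test compounds are co-incubated with the adenylyl cyclase activator NKH477 (0.25 uM final) on CRE-bla HEK293T cells for 3 h at 37 °C, followed by LiveBLAzer substrate loading.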
In experiment [15] the target is Beta-2 adrenergic receptor (Homo sapiens) (UniProt P07550). Description: Adrenergic beta2 receptor (ADRB2) small molecule antagonists, cell-based qHTS assay (AID 1963592). Also: series mostly up to about 92 µM; nearly all actives have a fitted effect of over 50% in size. In outline: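 Cells (CHO, stable ADRB2 overexpression) incubated 18-20hr at 37C; compounds added from DMSO; agonist mix (1nM isoproterenol, 100uM IBMX, 25uM Ro-20-1724) added; 0.5hr RT; d2-cAMP and anti-cAMP-cryptate added; 1hr RT; 665/615 nm read.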

The target in experiment [16] is D(2) dopamine receptor (Homo sapiens) (UniProt P14416). Description: Dopamine D2 receptor (DRD2) small molecule agonists, cell-based qHTS assay (AID 1963594). Also: nearly all actives have a fitted effect of over 35% in size. In outline: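 HEK293 cells stably expressing human DRD2, pre-treated with PDE inhibitor Ro20-1724 (0.1 mM final) and compound 10 min at room temperature, then stimulated with NKH477 (200nM […]) for 30 min. cAMP read by HTRF (665/620 nm).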

Experiment [17] shares this target. Description: Dopamine D2 receptor (DRD2) small molecule antagonists, cell-based qHTS assay (AID 1963595; active = well fitted inhibition curve with a large enough effect in the signal ratio in the repeat runs, with a control signal flat; the % refers to the signal ratio). In outline:
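DRD2-HEK293; 0.1 mM Ro20-1724; cpd 10 min RT; NKH477 200 nM + quinpirole 12 nM, 30 min RT; HTRF cAMP (cAMP-d2/anti-cAMP cryptate), 665/620 nm ratio after 1 h.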

A short description of experiment [18]: cAMP Responsive Elements (CRE) small molecule agonists, cell-based qHTS assay (AID 1963590). In outline: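 Agonist mode qHTS in CRE-bla HEK 293T cells: compounds dosed from DMSO for 3 h at 37 C/5% CO2, followed by LiveBLAzer B/G FRET substrate for 2 h at room temperature.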

Sequence of KiSS-1 receptor (Homo sapiens) (Q969F8 whole entry, looked up): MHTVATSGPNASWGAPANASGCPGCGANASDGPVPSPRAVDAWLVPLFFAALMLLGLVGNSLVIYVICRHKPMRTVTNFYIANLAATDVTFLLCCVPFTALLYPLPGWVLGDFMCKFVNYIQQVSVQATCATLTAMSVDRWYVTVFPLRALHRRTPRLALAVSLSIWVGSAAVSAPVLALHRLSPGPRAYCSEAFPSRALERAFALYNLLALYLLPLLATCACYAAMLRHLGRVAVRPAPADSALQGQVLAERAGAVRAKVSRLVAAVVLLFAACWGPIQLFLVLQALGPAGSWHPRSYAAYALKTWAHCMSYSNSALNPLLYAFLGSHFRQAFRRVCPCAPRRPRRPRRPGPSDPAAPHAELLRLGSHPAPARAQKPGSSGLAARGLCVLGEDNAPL
Sequence of Gonadotropin-releasing hormone receptor (Homo sapiens) (P30968 whole entry, looked up): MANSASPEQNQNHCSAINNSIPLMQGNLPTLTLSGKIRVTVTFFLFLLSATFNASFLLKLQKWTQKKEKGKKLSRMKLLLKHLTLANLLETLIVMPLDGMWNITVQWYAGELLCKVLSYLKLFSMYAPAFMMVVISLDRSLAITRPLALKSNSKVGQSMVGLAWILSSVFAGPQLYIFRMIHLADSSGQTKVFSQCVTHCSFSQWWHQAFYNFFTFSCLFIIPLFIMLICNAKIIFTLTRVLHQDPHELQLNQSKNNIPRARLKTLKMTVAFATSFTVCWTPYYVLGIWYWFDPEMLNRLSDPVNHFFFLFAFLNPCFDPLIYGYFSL
Sequence of Muscarinic acetylcholine receptor M1 (Homo sapiens) (P11229 whole entry, looked up): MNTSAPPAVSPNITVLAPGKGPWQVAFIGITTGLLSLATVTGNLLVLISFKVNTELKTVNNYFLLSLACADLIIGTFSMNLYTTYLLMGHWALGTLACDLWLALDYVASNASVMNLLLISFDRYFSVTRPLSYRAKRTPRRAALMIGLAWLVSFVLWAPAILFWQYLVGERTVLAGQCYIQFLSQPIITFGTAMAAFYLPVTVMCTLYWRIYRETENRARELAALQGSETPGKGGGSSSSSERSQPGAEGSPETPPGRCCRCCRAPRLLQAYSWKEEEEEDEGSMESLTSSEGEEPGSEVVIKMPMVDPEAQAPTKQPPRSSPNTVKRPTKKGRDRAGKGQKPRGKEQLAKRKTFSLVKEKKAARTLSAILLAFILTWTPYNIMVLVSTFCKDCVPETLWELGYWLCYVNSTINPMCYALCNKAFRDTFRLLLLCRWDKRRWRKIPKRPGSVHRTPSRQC
Sequence of D(2) dopamine receptor (Homo sapiens) (P14416 whole entry, looked up): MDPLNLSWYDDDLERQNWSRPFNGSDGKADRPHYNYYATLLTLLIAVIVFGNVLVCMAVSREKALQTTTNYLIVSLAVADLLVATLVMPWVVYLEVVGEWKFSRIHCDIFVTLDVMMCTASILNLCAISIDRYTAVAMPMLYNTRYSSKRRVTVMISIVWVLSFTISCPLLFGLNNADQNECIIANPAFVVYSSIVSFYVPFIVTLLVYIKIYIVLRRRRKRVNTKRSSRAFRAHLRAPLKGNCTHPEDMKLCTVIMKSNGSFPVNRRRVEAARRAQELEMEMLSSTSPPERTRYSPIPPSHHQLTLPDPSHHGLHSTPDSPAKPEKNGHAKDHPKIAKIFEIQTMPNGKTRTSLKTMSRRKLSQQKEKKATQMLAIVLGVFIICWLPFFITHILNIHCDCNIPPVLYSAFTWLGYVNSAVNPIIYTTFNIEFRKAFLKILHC
Sequence of 5-hydroxytryptamine receptor 2A (Homo sapiens) (P28223 whole entry, looked up): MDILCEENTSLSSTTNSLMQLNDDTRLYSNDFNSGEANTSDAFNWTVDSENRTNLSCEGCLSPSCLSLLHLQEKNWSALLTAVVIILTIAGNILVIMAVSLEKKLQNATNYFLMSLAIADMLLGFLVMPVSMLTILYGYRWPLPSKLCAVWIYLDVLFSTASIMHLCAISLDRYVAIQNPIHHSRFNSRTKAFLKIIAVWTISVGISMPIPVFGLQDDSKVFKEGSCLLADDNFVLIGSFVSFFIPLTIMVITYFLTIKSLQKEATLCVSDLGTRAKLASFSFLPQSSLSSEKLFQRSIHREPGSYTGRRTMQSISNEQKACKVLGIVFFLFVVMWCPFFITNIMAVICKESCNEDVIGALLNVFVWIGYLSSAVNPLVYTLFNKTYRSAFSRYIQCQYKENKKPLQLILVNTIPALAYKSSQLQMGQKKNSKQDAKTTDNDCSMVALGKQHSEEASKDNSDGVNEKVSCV
Sequence of Beta-2 adrenergic receptor (Homo sapiens) (P07550 whole entry, looked up): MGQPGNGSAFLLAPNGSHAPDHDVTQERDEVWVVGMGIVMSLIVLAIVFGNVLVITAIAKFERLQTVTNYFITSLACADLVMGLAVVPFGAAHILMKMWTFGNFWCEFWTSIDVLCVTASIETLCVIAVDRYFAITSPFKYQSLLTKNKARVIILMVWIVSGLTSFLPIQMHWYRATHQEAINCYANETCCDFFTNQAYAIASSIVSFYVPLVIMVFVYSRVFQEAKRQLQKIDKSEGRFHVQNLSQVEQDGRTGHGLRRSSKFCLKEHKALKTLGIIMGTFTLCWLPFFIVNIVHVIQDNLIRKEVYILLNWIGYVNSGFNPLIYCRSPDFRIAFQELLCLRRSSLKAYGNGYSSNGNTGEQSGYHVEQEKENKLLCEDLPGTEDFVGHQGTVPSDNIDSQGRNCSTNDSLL

Regarding `Nc1ccc(Cl)c([N+](=O)[O-])c1`, the Potency entry in experiment [1], in [3], in experiment [6], in experiment [7], in experiment [8] and in [9] was “inactive” throughout. Besides, the Potency entry in experiment [10], in [11], in [12], in [13], in [14] and in [15] was “inactive” throughout. Further, the Potency entry in experiment [16] and in [17] was “inactive” throughout. The Potency in [2] was 54.5 µM (active). The outcome in [4] and in experiment [5] was inactive.
As for `Cc1nc(-c2ccc(OCC(C)C)c(C#N)c2)sc1C(=O)O`, the Potency entry in experiment [1], in experiment [3], in experiment [6], in experiment [7], in [8] and in experiment [9] was “inactive” each time. Also, the Potency entry in experiment [10], in [11], in [12], in experiment [13] and in experiment [16] was “inactive” throughout. Also, the Potency in experiment [2] was 0.0531 µM (active). Besides, the outcome in experiment [4] and in experiment [5] was inactive.
On to `CCOC(=O)CS`, for which the Potency result in experiment [1], in experiment [3], in [6], in [7], in [8] and in experiment [9] was “inactive” in each case. Further, the Potency entry in experiment [10], in experiment [11], in experiment [12], in experiment [13], in experiment [18] and in [14] was “inactive” in each case. Further, the Potency entry in experiment [15], in experiment [16] and in experiment [17] was “inactive” each time. Besides, the Potency in experiment [2] was 70.5 µM (active). In addition, the outcome in [4] and in experiment [5] was inactive.
Regarding `CCCCCCCC`, the Potency result in experiment [1], in experiment [2], in experiment [3], in [6], in experiment [7] and in experiment [8] was “inactive” throughout. In addition, the Potency result in [9], in experiment [10], in experiment [11], in [12], in [13] and in experiment [18] was “inactive” in each case. The Potency entry in experiment [14], in experiment [15], in experiment [16] and in experiment [17] was “inactive” each time. The result in experiment [4] and in experiment [5] was inactive.
As to `CC(C)(C)c1cc(CCC(=O)NN)cc(C(C)(C)C)c1O`, the Potency result in [1], in experiment [2], in [3], in experiment [6], in experiment [7] and in experiment [8] was “inactive” in each case. The Potency result in [9], in [10], in [11], in [12], in [13] and in experiment [18] was “inactive” each time. In addition, the Potency result in experiment [14], in experiment [15] and in experiment [16] was “inactive” throughout. In addition, the outcome in experiment [4] and in experiment [5] was inactive.
For `O=C1OC(=O)C2CCCCC12` (stereo not drawn), the Potency result in experiment [1], in experiment [2], in [3], in experiment [6], in experiment [7] and in [8] was “inactive” throughout. For the same molecule, the Potency entry in experiment [9], in experiment [10], in experiment [11], in experiment [12], in [13] and in experiment [18] was “inactive” in each case. Moreover, the Potency result in experiment [14], in [15], in [16] and in experiment [17] was “inactive” each time. Besides, the outcome in experiment [4] and in experiment [5] was inactive.
Consider `[Cl][Pt-2]([Cl])([Cl])[Cl]`, for which the Potency entry in experiment [1], in [2], in experiment [3], in experiment [6], in [7] and in experiment [8] was “inactive” each time. The Potency entry in [9], in experiment [10], in experiment [11], in [12], in experiment [13] and in experiment [14] was “inactive” in each case. In addition, the Potency entry in experiment [15] is “inactive”. Besides, the result in [4] and in experiment [5] was inactive.
For the molecule `CCCOC(=O)c1ccc(C(=O)OCCC)nc1`, the Potency entry in [1], in experiment [2], in experiment [3], in experiment [6], in experiment [7] and in experiment [8] was “inactive” in each case. Further, the Potency result in [9], in experiment [10], in [11], in [12], in [13] and in [15] was “inactive” each time. Also, the Potency result in [16] and in [17] was “inactive” in each case. Also, the outcome in [4] and in [5] was inactive.
